Biological target: DMKN
Test: pooled miR-30 sensor sort-seq; sequence = guide strand
Conditions: shRNA

Sequence	sensor-assay potency score (higher = more potent)
TGCCTGTCTGCCAATCTCGTGC	-0.915
TGTAATTGTAGTTCTGATCGGC	0.784
TTGTAGTTCTGATCGGCTCTGC	0.13
TGACTGAGTACTTCCCACCATA	-1.25
TTGTTGTTGTCACCATTGCTGC	-0.932
TTGTTGTCACCATTGCTGCCAC	-0.584
TCGAATGACATCTTCTGCCTGT	0.442
TTGGATTTAAAATTCTTCCAGA	0.603

Biological target: DMRT3
Test: as above
Conditions: shRNA

Sequence	sensor-assay potency score (higher = more potent)
TACTCTTTGCCACATCTGGGGA	-0.96
TTGACACAAATGGACACCCATC	-1.32
TTACTCTTTGCCACATCTGGGG	-0.22
TAGACTCTCAGGTTCTGCGGAA	-0.423
TTTTTTAACACTTCAAGCGGCG	-0.226
TACATTGACATTACACATGTTT	-0.269
TTGTCTCTGAAAACTGTCCAAG	-0.806
TTTGACACAAATGGACACCCAT	0.206
TTGCAACAGAACCACTTCCTTT	-0.544
TTTGTCACTGAAGACCTCTGTA	0.155
TACATTAACCTGACAAAGCTTA	0.0811

Biological target: DMRTC2
Test: as above
Conditions: shRNA

Sequence	sensor-assay potency score (higher = more potent)
TCTGAGGGACCAGATGTCCGGG	-1.06
TTTGTGACACTCGCAAGCCTGG	-0.968
ATATGCAGAGCAACAGAGGGGG	-0.319
TTGTGACACTCGCAAGCCTGGA	-1.29
TAGCTGAAGAGGGTCTGGGGTG	-1.25
TATCAGAGTTGAGTGTGTGCGG	-0.137
ATTTGTGACACTCGCAAGCCTG	-0.869
TCAGTACTGGGTGAGATCCTGG	-0.163
TCAGAGTTGAGTGTGTGCGGGG	-0.0492
ACACATTTGTGACACTCGCAAG	-1.72
TTCTGAAGTGGTTGGGAGCTTT	-0.576
TATGCAGAGCAACAGAGGGGGC	-1.35

Biological target: DMXL1
Test: as above
Conditions: shRNA

Sequence	sensor-assay potency score (higher = more potent)
TTTCATTAAATGAACTTGGGAA	0.382
TTTCTGAACTTCCATCTGGAGA	-0.95
TTTAACACTATGACATACTGAT	0.376
TTTCTAAATAGTATCTACTTAA	-0.599
TAAGTTAAAAGCATTGTGCATT	-0.306
TTATTTGAAAATTAGGATGGGA	0.431
TAATTCTTGCTTTACCTCCAGG	-0.447
TTGAACTCGTTCTTTACTGGAA	-0.246
TACATTTCTAAATAGTATCTAC	-0.076

Reference: the OligoGym collection
